Values joined by “and” are separate entries in the source; they are usually repeats but may differ in a detail not shown here. Identical values can stand only once. Results filed as inconclusive are left out. Some compounds were tested as several samples or in several runs, with calls that do not always agree. Active and inactive are the calls of the source. Unless noted, the call rests on the fitted dose curve; in most records, active means well fitted curve in the direction sought with a large enough effect in the repeat runs; inconclusive means weak or mixed curves; inactive means no such curve, though single readings can be large; an effect the other way counts as inactive or inconclusive. Starred links: 1 amine or outer side, 2 acyl side, 3 side chain; linkers in the order of their positions; H or OH if unused. Positions of bridges follow the written chain, without caps; N, C: chain ends. Non-standard residues stand in square brackets, D forms with d. Residues, ends and D or L forms follow the SMILES beside them. Chains are numbered I, II in the order given. Actinocin(9to1) = Cc1c2oc3c(C)ccc(C(=O)[*:1])c3nc-2c(C(=O)[*:2])c(N)c1=O; NMeV = CN[C@H](C(=O)O)C(C)C; Sar = CNCC(=O)O
Experiment: qHTS assay for small molecule disruptors of the mitochondrial membrane potential - cell viability (AID 720634; calls by dose curve; further: nearly all actives have a fitted effect of over 20% in size; further: potency means the concentration at half of the fitted maximal effect;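 on activity change, negative = cytotoxicity: human HepG2 liver cancer cells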)
Settings: HepG2 viability, ATP luminescence (CellTiter-Glo), 1 h; series mostly up to 83.2 µM; activity change, negative = cytotoxicity: at the top concentration
Method in brief: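 In this qHTS format, HepG2 cells plated overnight were pinned with compound, incubated 1 hr, and assayed for ATP luminescence with CellTiter-Glo after m-MPI dye addition.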
On the % scale 0 is the no-effect control and ±100 the full control effect.

Row | SMILES | Potency | activity change, negative = cytotoxicity
1 | CC1=CC(=O)c2ccccc2C1=O | inactive and 54.5 µM (active) | –
2 | CCc1ccc(C(c2ccc(CC)cc2)C(Cl)Cl)cc1 | inactive | –
3 | NCCO | inactive | –
4 | COc1cc(C(=S)N2CCOCC2)ccc1O | – | 7.69% (inactive)
5 | Nc1cc(S(=O)(=O)O)cc2cc(S(=O)(=O)O)cc(O)c12 | inactive | –
6 | Cc1cc(C2(c3cc(C)c(O)cc3C)OS(=O)(=O)c3ccccc32)c(C)cc1O | inactive | –
7 | CC(=O)N[C@@H](CS)C(=O)O | inactive | –
8 | CC[C@@H](N)CO | – | 8.93% [at 95.3 µM] (inactive)
9 | COC(=O)[C@H]1[C@H]2C[C@@H]3c4[nH]c5cc(OC)ccc5c4CCN3C[C@H]2C[C@@H](OC(=O)c2cc(OC)c(OC)c(OC)c2)[C@@H]1OC | inactive | –
10 | CC(C)(C)c1ccccc1 | – | 15.3% (inactive)
11 | Cc1ccnc2c1NC(=O)c1cccnc1N2C1CC1 | inactive | –
12 | CCOC(=O)C(C)C(C)=O (stereo unspecified) | – | 6.71% [at 95.3 µM] (inactive)
13 | O=Cc1ccc(Cl)cc1 | – | 6.93% (inactive)
14 | O=S(=O)(O)c1ccc2nc(-c3ccccc3)[nH]c2c1 | 9.44 µM (active) and 26 µM (active) | –
15 | CCCC(=O)c1ccccc1 | – | 6.97% (inactive)
16 | COC(c1ccccc1)(c1ccccc1)[C@H](Oc1nc(C)cc(C)n1)C(=O)O | – | -9.54% (inactive)
17 | Cc1cccc2n[nH]nc12 | inactive | –

Row | SMILES | Potency | activity change, negative = cytotoxicity
18 | Cc1scc2c1N(C(=O)CN1CCN(C)CC1)c1ccccc1NC2=O | – | -5.28% (inactive)
19 | CCN(CC)C(=O)Nc1ccc(OCC(O)CNC(C)(C)C)c(C(C)=O)c1 (stereo unspecified) | – | 3.51% (inactive)
20 | CC[C@H]1CN2CCc3cc(OC)c(OC)cc3[C@@H]2C[C@@H]1C[C@H]1NCCc2cc(OC)c(OC)cc21 | inactive | –
21 | OCCOCCN1CCN(C(c2ccccc2)c2ccc(Cl)cc2)CC1 (stereo unspecified) | inactive | –
22 | Cc1cc(C(C)(C)C)c(O)c(C(C)(C)C)c1 | inactive | –
23 | CC(=O)CC(C)=O | – | 11.7% [at 95.3 µM] (inactive)
24 | NC(Cc1ccc(Cl)cc1)C(=O)O (stereo unspecified) | – | 7.79% (inactive)
25 | CC1=C(C=O)C(C)(C)CC=C1 | – | 1.15% [at 95.3 µM] (inactive)
26 | CCCCOCCOC(=O)c1ccccc1C(=O)OCCOCCCC | inactive | –
27 | CCCCC/C=C/CC1CC(=O)OC1=O (stereo unspecified) | – | 15.2% (inactive)
28 | O=C(O)c1cn(-c2ccc(F)cc2)c2cc(N3CCNCC3)c(F)cc2c1=O | – | -8.75% (inactive)
29 | C=C(C)C(=O)O | inactive | –
30 | CC(C(O)c1ccc(O)cc1)N1CCC(Cc2ccccc2)CC1 (stereo unspecified) | – | 4.06% (inactive)
31 | Cc1c2oc3c(C)ccc(C(=O)N[C@@H]4C(=O)N[C@H](C(C)C)C(=O)N5CCC[C@H]5C(=O)N(C)CC(=O)N(C)[C@@H](C(C)C)C(=O)O[C@@H]4C)c3nc-2c(C(=O)N[C@@H]2C(=O)N[C@H](C(C)C)C(=O)N3CCC[C@H]3C(=O)N(C)CC(=O)N(C)[C@@H](C(C)C)C(=O)O[C@@H]2C)c(N)c1=O (I: T[dV]P[Sar][NMeV] / II: T[dV]P[Sar][NMeV]; ester I:1-I:C, II:1-II:C; linker I:N-II:N via Actinocin(9to1)) | inactive | –
32 | C=CS(=O)(=O)O | inactive | –
33 | O=c1n(CC2CO2)c(=O)n(CC2CO2)c(=O)n1CC1CO1 (stereo unspecified) | inactive | –

Experiment: qHTS assay for small molecule disruptors of the mitochondrial membrane potential (AID 720635); further: potency means the concentration at half of the fitted maximal effect
Settings: HepG2 mitochondrial membrane potential, Mito-MPS dye ratio; series mostly up to 83.2 µM; ratio activity, negative = MMP loss: at the top concentration
Method in brief: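 HepG2 cells (2,000/well) attached overnight at 37C, then took compound for 1 hr at 37C, 5% CO2. Mito-MPS dye was added for 30 min; fluorescence was read at 490/535 nm (monomers) and 540/590 nm (aggregates).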

Row | SMILES | Potency | ratio activity, negative = MMP loss
34 | CCc1ccc(C(c2ccc(CC)cc2)C(Cl)Cl)cc1 | 49.3 µM (active) and 27.3 µM (active) | –
35 | Cc1cc(Cc2cc(C)cc(C(C)(C)C)c2O)c(O)c(C(C)(C)C)c1 | 1.23 µM (active) and 1.09 µM (active) | –
36 | Nc1cc(S(=O)(=O)O)cc2cc(S(=O)(=O)O)cc(O)c12 | – | 33.7% (inactive)
37 | COC(=O)[C@H]1[C@H]2C[C@@H]3c4[nH]c5cc(OC)ccc5c4CCN3C[C@H]2C[C@@H](OC(=O)c2cc(OC)c(OC)c(OC)c2)[C@@H]1OC | 48.5 µM (active) | –
38 | CCOC(=O)C(C)C(C)=O (stereo unspecified) | – | 11.3% [at 95.3 µM] (inactive)
39 | O=S(=O)(O)c1ccc2nc(-c3ccccc3)[nH]c2c1 | – | 10.7% (inactive)
40 | COC(c1ccccc1)(c1ccccc1)[C@H](Oc1nc(C)cc(C)n1)C(=O)O | – | -6.71% (inactive)
41 | Cc1cccc2n[nH]nc12 | inactive | –
42 | Oc1c(Cl)cc(Cl)c(Cl)c1Cc1c(O)c(Cl)cc(Cl)c1Cl | 841 nM (active) and 484 nM (active) and 344 nM (active) | –
43 | Cc1cc(C(C)(C)C)c(O)c(C(C)(C)C)c1 | 48.7 µM (active) and 24.3 µM (active) | –
44 | O=c1n(CC2CO2)c(=O)n(CC2CO2)c(=O)n1CC1CO1 (stereo unspecified) | inactive | –

Experiment: qHTS assay to test for compound auto fluorescence at 590 nm (red) in HepG2 cells (AID 720674)
Settings: HepG2 autofluorescence, red 540/590 nm, 1 h; series mostly up to 91.3 µM; fluorescence, relative to Rose Bengal: at the top concentration
Method in brief: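 Intrinsic compound fluorescence in the red window (Ex/Em 540/590 nm) is measured in attached HepG2 cells exposed for 1 hr, DMSO vehicle as baseline, benchmarked to Rose Bengal sodium.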

Row | SMILES | outcome | fluorescence, relative to Rose Bengal
45 | CC1=CC(=O)c2ccccc2C1=O | inactive | –
46 | CCc1ccc(C(c2ccc(CC)cc2)C(Cl)Cl)cc1 | inactive | –
47 | NCCO | inactive | –
48 | COc1cc(C(=S)N2CCOCC2)ccc1O | – | -0.18% [at 46 µM] (inactive)
49 | Cc1cc(Cc2cc(C)cc(C(C)(C)C)c2O)c(O)c(C(C)(C)C)c1 | inactive | –
50 | Nc1cc(S(=O)(=O)O)cc2cc(S(=O)(=O)O)cc(O)c12 | inactive | –
51 | Cc1cc(C2(c3cc(C)c(O)cc3C)OS(=O)(=O)c3ccccc32)c(C)cc1O | inactive | –
52 | CC(=O)N[C@@H](CS)C(=O)O | inactive | –
53 | CC[C@@H](N)CO | – | -0.007% [at 95.7 µM] (inactive)
54 | COC(=O)[C@H]1[C@H]2C[C@@H]3c4[nH]c5cc(OC)ccc5c4CCN3C[C@H]2C[C@@H](OC(=O)c2cc(OC)c(OC)c(OC)c2)[C@@H]1OC | inactive | –
55 | CC(C)(C)c1ccccc1 | – | -0.11% (inactive)
56 | Cc1ccnc2c1NC(=O)c1cccnc1N2C1CC1 | inactive | –
57 | CCOC(=O)C(C)C(C)=O (stereo unspecified) | – | 0.32% (inactive)
58 | O=Cc1ccc(Cl)cc1 | – | -0.155% (inactive)
59 | O=S(=O)(O)c1ccc2nc(-c3ccccc3)[nH]c2c1 | inactive | –
60 | CCN(CC)c1ccc2c(C)cc(=O)oc2c1 | inactive | –
61 | CC(=O)C1=C(C)[C@@H]2C[C@@]3(C1)[C@H](C)CC[C@H]3C2(C)C | inactive | –
62 | CCCC(=O)c1ccccc1 | – | -0.0764% (inactive)
63 | COC(c1ccccc1)(c1ccccc1)[C@H](Oc1nc(C)cc(C)n1)C(=O)O | – | -0.291% [at 46 µM] (inactive)

Row | SMILES | outcome | fluorescence, relative to Rose Bengal
64 | Cc1cccc2n[nH]nc12 | inactive | –
65 | Oc1c(Cl)cc(Cl)c(Cl)c1Cc1c(O)c(Cl)cc(Cl)c1Cl | inactive | –
66 | Cc1scc2c1N(C(=O)CN1CCN(C)CC1)c1ccccc1NC2=O | – | 0.323% [at 46 µM] (inactive)
67 | CCN(CC)C(=O)Nc1ccc(OCC(O)CNC(C)(C)C)c(C(C)=O)c1 (stereo unspecified) | – | -0.0432% [at 46 µM] (inactive)
68 | CC[C@H]1CN2CCc3cc(OC)c(OC)cc3[C@@H]2C[C@@H]1C[C@H]1NCCc2cc(OC)c(OC)cc21 | inactive | –
69 | OCCOCCN1CCN(C(c2ccccc2)c2ccc(Cl)cc2)CC1 (stereo unspecified) | inactive | –
70 | Cc1cc(C(C)(C)C)c(O)c(C(C)(C)C)c1 | inactive | –
71 | CC(=O)CC(C)=O | – | -0.0063% [at 95.7 µM] (inactive)
72 | NC(Cc1ccc(Cl)cc1)C(=O)O (stereo unspecified) | – | 0.604% [at 46 µM] (inactive)
73 | CC1=C(C=O)C(C)(C)CC=C1 | – | 0.0052% [at 95.7 µM] (inactive)
74 | CCCCOCCOC(=O)c1ccccc1C(=O)OCCOCCCC | inactive | –
75 | CCCCC/C=C/CC1CC(=O)OC1=O (stereo unspecified) | – | -0.0202% (inactive)
76 | O=C(O)c1cn(-c2ccc(F)cc2)c2cc(N3CCNCC3)c(F)cc2c1=O | – | 0.0079% [at 46 µM] (inactive)
77 | C=C(C)C(=O)O | inactive | –
78 | CC(C(O)c1ccc(O)cc1)N1CCC(Cc2ccccc2)CC1 (stereo unspecified) | – | -0.113% [at 46 µM] (inactive)
79 | Cc1c2oc3c(C)ccc(C(=O)N[C@@H]4C(=O)N[C@H](C(C)C)C(=O)N5CCC[C@H]5C(=O)N(C)CC(=O)N(C)[C@@H](C(C)C)C(=O)O[C@@H]4C)c3nc-2c(C(=O)N[C@@H]2C(=O)N[C@H](C(C)C)C(=O)N3CCC[C@H]3C(=O)N(C)CC(=O)N(C)[C@@H](C(C)C)C(=O)O[C@@H]2C)c(N)c1=O (I: T[dV]P[Sar][NMeV] / II: T[dV]P[Sar][NMeV]; ester I:1-I:C, II:1-II:C; linker I:N-II:N via Actinocin(9to1)) | inactive | –
80 | C=CS(=O)(=O)O | inactive | –
81 | O=c1n(CC2CO2)c(=O)n(CC2CO2)c(=O)n1CC1CO1 (stereo unspecified) | inactive | –
